The experiment can be described thus: chemical genetic growth profiling, strain panel (AID 1159580).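 Note: tested at 20 µM; growth read once vehicle control cultures reached saturation at 30 °C; 1 = growth at the plate median or of vehicle wells; lower values mean less growth of the strain.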 To be noted: S. cerevisiae deletion strains, growth OD.
Setting [1] is: locus YAL013W, strain DEP1, hits give low values.
The mark [2] stands for this setting: locus YDR150W, strain NUM1, hits give low values.
Setting [3] is: locus YGR078C, strain PAC10, hits give low values.
Setting [4] is: locus YJR075W, strain HOC1, hits give low values.
Setting [5] is: locus YNL153C, strain GIM3, hits give low values.
The mark [6] stands for this setting: locus YPL241C, strain CIN2, hits give low values.

Structures are written as SMILES. The whole screen tested about 5,500 compounds, of which about 2,000 (36%) were called active. Another 18% or so got no clear call; they are omitted. The list shows a part of the results. A number with no mark means an inactive call. Cut-off read from the data, not from the text of the source: active = normalized growth mostly below about 0.91 (no sharp cut-off); inconclusive = no clear call, values can overlap the other calls; inactive = mostly above about 0.92.

As to `N#Cc1cc2nc(O)c(O)nc2cc1[N+](=O)[O-]`, the normalized growth under setting [1] is 0.985; the normalized growth (locus YAL040C, strain CLN3, hits give low values) is 0.989; the normalized growth (locus YCL061C, strain MRC1 (second series), hits give low values) is 0.998; the normalized growth under setting [2] is 0.993; the normalized growth (locus YDR363W, strain ESC2, hits give low values) was 1.01; the normalized growth (locus YER002W, strain NOP16, hits give low values) is 1.01. Also, the normalized growth was 0.979 under setting [3]; 1.02 (locus YGR229C, strain SMI1, hits give low values); 1 under setting [4]; 0.991 (locus YMR307W, strain GAS1, hits give low values); 0.984 under setting [5]; 0.995 (locus YNL175C, strain NOP13, hits give low values). Further, the normalized growth is 0.997 (locus YNL197C, strain WHI3, hits give low values); 0.979 (locus YNL224C, strain SQS1, hits give low values); 0.994 (locus YOR083W, strain WHI5 (second series), hits give low values); 1 under setting [6].
As to `N#Cc1csc([N+](=O)[O-])c1`, the normalized growth is 0.944 under setting [1]; 0.908 (active) (locus YBR229C, strain ROT2, hits give low values); 0.937 (locus YCL061C, strain MRC1, hits give low values); 0.817 (active) (locus YDL101C, strain DUN1, hits give low values); 0.892 (active) (locus YDL134C, strain PPH21, hits give low values); 0.885 under setting [2]. Further, the normalized growth (locus YEL061C, strain CIN8, hits give low values) is 0.797 (active); the normalized growth under setting [3] was 0.86 (active); the normalized growth (locus YHR030C, strain SLT2, hits give low values) is 0.363 (active); the normalized growth (locus YHR087W, strain rtc3, hits give low values) was 0.917; the normalized growth (locus YJR043C, strain POL32, hits give low values) was 0.929; the normalized growth under setting [4] was 0.86 (active). Further, the normalized growth was 0.923 (active) (locus YKL190W, strain CNB1, hits give low values); 0.687 (active) (locus YLR039C, strain RIC1, hits give low values); 0.951 (locus YLR058C, strain SHM2 (second series), hits give low values); 0.456 (active) (locus YLR085C, strain ARP6, hits give low values); 0.795 (active) (locus YLR262C, strain YPT6, hits give low values); 0.809 (active) (locus YML094W, strain GIM5, hits give low values). Further, the normalized growth was 0.941 (active) (locus YMR219W, strain ESC1, hits give low values); 0.942 (locus YNL128W, strain TEP1, hits give low values); 0.901 (active) under setting [5]; 0.823 (active) (locus YNL298W, strain CLA4 (second series), hits give low values); 1.01 (locus YNL322C, strain KRE1, hits give low values); 0.834 (active) (locus YNR030W, strain Alg12, hits give low values). Moreover, the normalized growth is 0.369 (active) (locus YOL006C, strain TOP1, hits give low values); 0.872 (locus YPL055C, strain LGE1, hits give low values); 0.744 (active) under setting [6]; 0.46 (active) (locus YPR135W, strain CTF4, hits give low values).

The values are drawn from PubChem BioAssay AID1159580 (chemical genetic matrix, 2015).
